This is part of a sample that, as a whole, favours compounds with a hit. Of some 83,000 tested, about 20% had one in any assay.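 A percent growth of 40 corresponds to 60% growth inhibition; 0 means no net growth; -100 means all cells died. Active threshold: below 10.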 Active and inactive are the calls of the source.
These compounds were tested on NCI-H322M lung (assay: NCI-60 one-dose screen, 48 h (100 = growth as untreated, 0 = no growth, -100 = all killed)). Settings: 10 µM unless noted.
In the case of `COc1cc(C=C2c3ccccc3C(=O)c3ccccc32)ccc1OCCCCOc1cc2c(cc1OC)C(=O)N1CCCC1C=N2` (stereo unspecified), the growth is reported as 13.3% (inactive).
For `C[CH2][Sn]([Cl])([Cl])[CH2]C.Oc1ccccc1C=NCCN=Cc1ccccc1O`, the growth was 101% (inactive).
With `COc1ccc(O)c(CNC(=O)CN2CCCC2=O)c1` the growth was 95.6% (inactive).
For `CCOC(=O)C(Cc1ccc(N(CCCl)CCCl)cc1)NC(=O)C(CC(C)C)NC(C)=O` (stereo unspecified), the growth was 97.1% (inactive).
In the case of `C[C@]12CC[C@H]3[C@@H](CC[C@]4(O)C[C@@H](O[C@@H]5O[C@H](CO)[C@@H](O[C@@H]6OC[C@@H](O)[C@H](O)[C@H]6O)[C@H](O)[C@H]5O)CC[C@]34C=O)[C@@]1(O)CC[C@@H]2C1=CC(=O)OC1`, the growth is reported as -13.2% (active).
With `Clc1ccc2nnnn2n1` the growth was 85.2% (inactive).
`CC1(C)N=C(N)N=C(N)N1c1ccc(CCCCc2ccc(Cl)c(S(=O)(=O)F)c2)c(Cl)c1` was tested, and the growth was 45.5% (inactive).
For `CC(=O)[O][Hg][c]1c(N)c(C)cc(C)c1F`, the growth was 85.1% (inactive).
With `O=C(NCCN1CC1)C(=O)NCCN1CC1` the growth was 102% (inactive).
`[Au+].[N-]=C=O.c1ccc(CN2[CH-]N(Cc3ccccc3)C(c3ccccc3)=C2c2ccccc2)cc1` was tested, and the growth was 112% (inactive).
In the case of `O=C(O)CNC(=O)C(Cl)(Cl)Cl`, the growth is reported as 97.7% (inactive).
For `N#C[Se]Cc1cc(-c2ccccc2)n(-c2ccc(S(N)(=O)=O)cc2)n1`, the growth was -5.66% (active).
For `CCCCCC1(CCBr)C(=O)NC(=O)NC1=O`, the growth was 118% (inactive).
In the case of `O=C(O)C(O)C(O)C1[O][Sb]([c]2ccc([N+](=O)[O-])cc2)[O]C1CO` (stereo unspecified), the growth is reported as 102% (inactive).
In the case of `O=Cc1cn(Cc2ccc(Cl)cc2)c2ccccc12`, the growth is reported as 82.5% (inactive).
For `COc1cc(NC(C)CCCNC2CN3CCC2CC3)c2ncccc2c1` (stereo unspecified), the growth was 63.3% (inactive).
`Cc1ccc(C(=O)NCCCOc2ccc(N)cc2Cl)cc1S(=O)(=O)F` was tested, and the growth was 87.2% (inactive).
For `CC(=O)OCC1O[C@@H]([S-])C(OC(C)=O)[C@H](OC(C)=O)[C@@H]1OC(C)=O.[Au+].c1ccc(CN2[CH-]N(Cc3ccccc3)C(c3ccccc3)=C2c2ccccc2)cc1`, the growth was 82.7% (inactive).
In the case of `O=C(Nc1ccc(Cl)cc1)Nc1nccs1`, the growth is reported as 40.6% (inactive).
In the case of `Clc1ccc(COC(Cn2ccnc2)c2ccc(Cl)cc2Cl)cc1` (stereo unspecified), the growth is reported as 84.9% (inactive).
`CC1CCCC(C[N+](C)(C)C)C1=O` (stereo unspecified) was tested, and the growth was 77.2% (inactive).
In the case of `CC(=O)/C=C/c1ccc2c(c1)OCO2`, the growth is reported as 104% (inactive).
In the case of `O=C(O)c1ccc([S-])cc1.[Au+].c1ccc(CN2[CH-]N(Cc3ccccc3)C(c3ccccc3)=C2c2ccccc2)cc1`, the growth is reported as 7.67% (active).

The compounds below were run on HOP-62 NSCLC in the same assay as above. Settings: 10 µM unless noted.
In the case of `COc1cc(NCCCN=C(N)N)c2ncccc2c1`, the growth is reported as 73% (inactive).
In the case of `ClCCN(CCCl)c1nc(Cl)c(C2CC(c3ccccc3)=NN2c2cc(Cl)cc(Cl)c2)s1` (stereo unspecified), the growth is reported as 111% (inactive).
In the case of `CCCCCCCC(=O)OCC(=O)[C@]1(O)Cc2c(O)c3c(c(O)c2[C@@H](OC2CC(N)C(O)C(C)O2)C1)C(=O)c1c(OC)cccc1C3=O` (stereo partly specified), the growth is reported as -63.1% (active).
`COC[C@@H]1C[C@@]2(C)[C@@H](CC[C@@H]3[C@@H]2CC[C@@]2(C)[C@H]3CC[C@]2(C)O)CC1=O` was tested, and the growth was 107% (inactive).
With `C[C@]12CC[C@@H]3c4ccc(Oc5nc(N6CC6)nc(N6CC6)n5)cc4CC[C@H]3[C@@H]1CCC2=O` the growth was 11.7% (inactive).
For `O=C1OCC2=C1C(c1ccccc1)c1cc3c(cc1N2)OCO3` (stereo unspecified), the growth was 15% (inactive).
`CCC1(C)CC(CCNCc2ccccc2O)(c2ccc(C)cc2)CCO1` (stereo unspecified) was tested, and the growth was 108% (inactive).
`ClCCN(CCCl)Cc1ccc(Nc2ccnc3cc(Cl)ccc23)cc1` was tested, and the growth was 31.3% (inactive).
With `c1ccc(Nc2nc(-c3ccccc3)c[se]2)cc1` the growth was 69.8% (inactive).
In the case of `CCN(CC)CCOC(=O)C(OC(C)C)(c1ccccc1)c1ccccc1`, the growth is reported as 94.8% (inactive).
With `CCCc1cc(O)c2c3c(c(=O)oc2c1)CN(C)CC3` the growth was 28.6% (inactive).
For `ClCCN(CCCl)c1ccc(/C=N/Nc2ncnc3nc[nH]c23)cc1`, the growth was 82% (inactive).
`CCC1(C(C)C)C(=O)NC(=S)NC1=O` was tested, and the growth was 102% (inactive).
`CC(C)(N)Cc1ccccc1` was tested, and the growth was 118% (inactive).
With `CC1(C)N=C(N)N=C(N)N1c1cccc(CCCCc2ccc(Cl)c(S(=O)(=O)F)c2)c1` the growth was 33.6% (inactive).
For `COc1cc(C=C2c3ccccc3C(=O)c3ccccc32)ccc1OCCCCOc1cc2c(cc1OC)C(=O)N1CCCC1C=N2` (stereo unspecified), the growth was -62.5% (active).
For `C[CH2][Sn]([Cl])([Cl])[CH2]C.Oc1ccccc1C=NCCN=Cc1ccccc1O`, the growth was 99.2% (inactive).
`COc1ccc(O)c(CNC(=O)CN2CCCC2=O)c1` was tested, and the growth was 97.1% (inactive).
For `CCOC(=O)C(Cc1ccc(N(CCCl)CCCl)cc1)NC(=O)C(CC(C)C)NC(C)=O` (stereo unspecified), the growth was 41% (inactive).
For `C[C@]12CC[C@H]3[C@@H](CC[C@]4(O)C[C@@H](O[C@@H]5O[C@H](CO)[C@@H](O[C@@H]6OC[C@@H](O)[C@H](O)[C@H]6O)[C@H](O)[C@H]5O)CC[C@]34C=O)[C@@]1(O)CC[C@@H]2C1=CC(=O)OC1`, the growth was -68.4% (active).
For `Clc1ccc2nnnn2n1`, the growth was 55.7% (inactive).
`CC1(C)N=C(N)N=C(N)N1c1ccc(CCCCc2ccc(Cl)c(S(=O)(=O)F)c2)c(Cl)c1` was tested, and the growth was 18.1% (inactive).
With `CC(=O)[O][Hg][c]1c(N)c(C)cc(C)c1F` the growth was 59.5% (inactive).
With `O=C(NCCN1CC1)C(=O)NCCN1CC1` the growth was 84.5% (inactive).
In the case of `[Au+].[N-]=C=O.c1ccc(CN2[CH-]N(Cc3ccccc3)C(c3ccccc3)=C2c2ccccc2)cc1`, the growth is reported as 116% (inactive).
For `O=C(O)CNC(=O)C(Cl)(Cl)Cl`, the growth was 107% (inactive).
For `N#C[Se]Cc1cc(-c2ccccc2)n(-c2ccc(S(N)(=O)=O)cc2)n1`, the growth was -87.3% (active).
For `CCCCCC1(CCBr)C(=O)NC(=O)NC1=O`, the growth was 107% (inactive).
`O=C(O)C(O)C(O)C1[O][Sb]([c]2ccc([N+](=O)[O-])cc2)[O]C1CO` (stereo unspecified) was tested, and the growth was 110% (inactive).
With `O=Cc1cn(Cc2ccc(Cl)cc2)c2ccccc12` the growth was 76.9% (inactive).
In the case of `COc1cc(NC(C)CCCNC2CN3CCC2CC3)c2ncccc2c1` (stereo unspecified), the growth is reported as 75.8% (inactive).
With `Cc1ccc(C(=O)NCCCOc2ccc(N)cc2Cl)cc1S(=O)(=O)F` the growth was 89.1% (inactive).
With `CC(=O)OCC1O[C@@H]([S-])C(OC(C)=O)[C@H](OC(C)=O)[C@@H]1OC(C)=O.[Au+].c1ccc(CN2[CH-]N(Cc3ccccc3)C(c3ccccc3)=C2c2ccccc2)cc1` the growth was 92.8% (inactive).
`O=C(Nc1ccc(Cl)cc1)Nc1nccs1` was tested, and the growth was 31.7% (inactive).
In the case of `Clc1ccc(COC(Cn2ccnc2)c2ccc(Cl)cc2Cl)cc1` (stereo unspecified), the growth is reported as 75.1% (inactive).
In the case of `CC1CCCC(C[N+](C)(C)C)C1=O` (stereo unspecified), the growth is reported as 106% (inactive).
With `CC(=O)/C=C/c1ccc2c(c1)OCO2` the growth was 102% (inactive).
With `O=C(O)c1ccc([S-])cc1.[Au+].c1ccc(CN2[CH-]N(Cc3ccccc3)C(c3ccccc3)=C2c2ccccc2)cc1` the growth was -28% (active).
